This passage reports survival results from PubChem BioAssay AID463173 (ICCB-Longwood Screening Facility, Harvard Medical School, 2010).

Structures are written as SMILES. The whole screen tested about 52,000 compounds, of which about 4,300 (8.3%) were called active. No stated cut-off is given here; in the data, active means survival mostly below about 52% (no sharp cut-off); inactive means mostly above about 56%. Shown is part of a subset that was picked to be rich in actives.

The test system of the assay is DeltatarO mutant. Put plainly: growth inhibition of S. aureus wild type versus tarO mutant, primary screen, teichoic acid synthesis inhibitors, RN4220, OD600 (AID 463173). As to conditions: OD600, 18 h, stronger effect = lower value, screened at 18.75 µg/mL (by protocol).
On to `CC1=C(c2ccc(C(C)C)cc2)S(=O)(=O)N=C1N1CCN(c2ccccc2F)CC1`, for which the survival is 85% (inactive).

For the molecule `Cc1cc(Nc2ccccc2F)n2nc(-c3ccccc3)nc2n1`, the survival is 47% (inactive). Take `NNC(=O)CSc1c(-c2cccs2)[nH]c2ccccc12`: the survival was 84% (inactive). `CCCCNc1nc2c(S(=O)(=O)c3ccc(Br)cc3)nnn2c2ccsc12`: the survival is 74% (inactive). Next, `Cc1cc(C)cc(NC(=O)C(=O)NCC(c2cccnc2)N2CCOCC2)c1` (centres undefined): 107% (inactive); `Cc1c(Cl)cccc1NC(=O)Cn1nc(C(F)(F)F)c2c1CCC2`: 73% (inactive). For `Cc1ccc(C)c(NS(=O)(=O)c2ccc3oc(=O)c4ncn(C)c4c3c2)c1`, the survival was 82% (inactive). For the molecule `CCc1ccc(CNC(=O)CCn2nc(C)c3c(C)n(-c4ccccc4)nc3c2=O)cc1`, the survival was 55% (inactive). Consider `Cc1ccc(CNC(=O)Cn2c(=O)n(Cc3ccc(F)cc3)c(=O)c3sc4ccccc4c32)cc1`, for which the survival is 92% (inactive). Regarding `CSc1cccc(NS(=O)(=O)c2cn(C)c(C)n2)c1`, the survival is 75% (inactive). Regarding `COc1ccc(Cl)cc1NC(=O)c1cc2c(s1)-c1ccccc1OC2`, the survival was 74% (inactive). Regarding `Cc1ccc(CNC(=O)c2nn(-c3ccc(Cl)cc3)nc2CO)cc1`, the survival is 94% (inactive).

`CCC1CC(/C(C)=N/NC(N)=O)OC1=O` (centres undefined): the survival was 71% (inactive).

`Cc1ccccc1C(=O)N1CCC(C(=O)Nc2ccc(F)cc2F)CC1`: the survival is 67% (inactive). As for `Cn1nc(C(=O)N2CCN(c3ccc(Cl)cc3)CC2)c2c1-c1ccccc1S(=O)(=O)C2`, the survival was 51% (inactive). `CC(C)c1ccccc1NC(=O)CSc1nnc(COc2ccccc2Cl)o1`: the survival is 99% (inactive). As to `Cc1ccc(NC(=O)CSc2nnc(COc3ccc(Cl)cc3)o2)cc1`, the survival was 49% (inactive). For the molecule `CCC(Sc1nc2nccnc2c(=O)n1Cc1ccccc1Cl)C(=O)NC1CCCCC1` (centres undefined), the survival is 99% (inactive). Turning to `COCCNc1oc(-c2ccccc2)nc1S(=O)(=O)c1ccc(Br)cc1`, the survival is 79% (inactive). With `Cn1c(=O)c2c(nc(SCC(=O)Nc3ccccc3)n2Cc2ccccc2F)n(C)c1=O` the figure was 43% (active); with `CCN1C(=O)CC(n2c(C)nc3ccccc32)C1=O` (centres undefined), 96% (inactive); with `Cc1cccc(C)c1OCCCn1c(CCNC(=O)C2CCCCC2)nc2ccccc21`, 1% (active). Next, `CC(C)OC(=O)Cn1nnc(-c2ccccc2)n1`: 82% (inactive). With `CC(=O)N1c2ccccc2C(C)(c2ccc(C)cc2)CC1(C)C` (centres undefined), the survival was -4% (active). Next, `CCOC(=O)Cn1c(=O)oc2cc(S(=O)(=O)N3CCN(c4cccc(Cl)c4)CC3)ccc21`: 65% (inactive).

Regarding `CCOc1cccc(C(=O)N(Cc2ccc(C(C)C)cc2)C2CCS(=O)(=O)C2)c1` (centres undefined), the survival was 40% (active). With `Cc1cc(C(=O)c2cccs2)c(N)s1`, the survival was 33% (active). With `CCc1ccc(NC(=O)c2cccc(N3CCCS3(=O)=O)c2)cc1` the figure was 81% (inactive). Turning to `COc1cccc(C(=O)N(Cc2cccc(Cl)c2)Cc2ccco2)c1`, the survival was 68% (inactive).

As to `COC(=O)c1cc(NC(=O)CCc2c(C)nc3cc(-c4ccccc4)nn3c2C)cc(C(=O)OC)c1`, the survival is 118% (inactive). Next, `Cc1ccc(C(=O)Nc2ccc3oc(-c4ccccc4C)nc3c2)cc1`: 65% (inactive); `Cc1cccc(OCC(=O)Nc2nnc(S(=O)(=O)N3CCc4ccccc43)s2)c1`: 16% (active); `COc1ccc(OCC(=O)Nc2ccc(-c3nc4ncccc4o3)cc2)cc1`: 84% (inactive).

In the case of `Cc1cc(N(C)Cc2ccccc2)n2nc(-c3ccc(C(C)(C)C)cc3)nc2n1`, the survival is 39% (active). On to `Cc1c(-c2nsc(NC(=O)c3cccc(Cl)c3)n2)nnn1-c1ccccc1C(F)(F)F`, for which the survival was -4% (active). With `Cc1ccc(S(=O)(=O)Nc2ccc3nc(-c4ccc(F)cc4)oc3c2)cc1`, the survival is 11% (active). With `COc1cccc(NC(=O)Cn2c(=O)n(CC(=O)NCc3ccc(C)cc3)c(=O)c3sccc32)c1`, the survival is 77% (inactive).

Regarding `COc1ccc(-c2c(C)nn3c(C(F)(F)F)cc(-c4ccccc4)nc23)cc1OC`, the survival is 57% (inactive). On to `Cc1ccc(C2=NNC(c3cccnc3)=Nc3ccc(F)cc32)o1`, for which the survival was 96% (inactive). `CCc1ccccc1N1CC(c2nc3ccccc3n2CCCCOc2ccccc2OC)CC1=O` (centres undefined): the survival is 80% (inactive). With `CCOc1ccccc1NC(=O)Cn1nnc2sc(-c3ccccc3)cc2c1=O` the figure was 39% (active); with `O=S(=O)(NCC(c1cccs1)S(=O)(=O)c1ccccc1)c1ccccc1` (centres undefined), 115% (inactive); with `Cc1ccc(Cl)cc1-n1ncc2c(Nc3cccc(C)c3C)ncnc21`, 82% (inactive). Next, `COCc1nc2ccccc2n1Cc1cccc(C)c1`: 79% (inactive); `CC(C)c1ccc(CNC(=O)c2ccc(N3CCCC3)c(NC(=O)NCc3ccc(F)cc3)c2)cc1`: 47% (active); `Cc1ccccc1CNC(=O)c1ccc(CS(=O)Cc2ccc(Cl)cc2)o1` (centres undefined): 79% (inactive). For `Cc1ccc(S(=O)(=O)Nc2cc3c(C(=O)OCc4ccccc4)c(C)oc3c3ccccc23)c(C)c1`, the survival was 56% (inactive). For `Cc1cccc(CSc2ncc(Cl)c(C(=O)Nc3sc4c(c3C(N)=O)CCCC4)n2)c1`, the survival is 112% (inactive). Regarding `COc1ccc(-c2noc(CN(C)S(=O)(=O)c3c(C)cc(C)cc3C)n2)cc1OC`, the survival was 45% (inactive). As for `CN(C)C(=O)c1ccc(NC(=O)Cn2nc(-c3ccccc3)c3ccccc3c2=O)cc1`, the survival was 39% (active). Take `Cc1nc2nc(NC(=O)CC(C)C)[nH]n2c(=O)c1Cc1ccccc1`: the survival is 113% (inactive). Regarding `COc1ccccc1NC(=O)CN1C(=O)C(C)(C)c2ccccc21`, the survival is 85% (inactive). With `O=C(NCc1ccccc1)C1CCN(C(=O)NCc2ccccc2)CC1` the figure was 90% (inactive); with `CCCC(=O)n1nc(-c2cccnc2)nc1NCc1ccccc1`, 81% (inactive). With `COc1ccc2nc(NC(=O)c3nc(SCc4ccc(F)cc4)ncc3Cl)sc2c1` the figure was 53% (inactive); with `Cc1ccc(-n2nc3cc(C)c(NC(=O)Cc4ccc(Cl)cc4)cc3n2)cc1`, 64% (inactive). For the molecule `Cc1ccc(-n2nc(CO)c(C(=O)NCc3cccs3)n2)cc1C`, the survival is 39% (active). On to `COc1ccc(CNC(=O)c2cc3ccccn3n2)c(OC)c1`, for which the survival is 71% (inactive). `O=S(=O)(c1ccccc1)c1nc(-c2ccc(F)cc2)oc1N1CCOCC1`: the survival is 90% (inactive). Next, `CCN(c1ccccc1)S(=O)(=O)c1nnc(NC(=O)COc2cccc(C)c2)s1`: 107% (inactive); `Cc1ccccc1NC(=O)NCCc1c[nH]c2ccccc12`: 47% (inactive). `CCCCC(=O)Nc1cc(-c2nc3ccccc3o2)ccc1OC`: the survival is 7% (active). `Cc1ccc2ccc(C(Nc3ccccn3)c3ccccc3)c(O)c2n1` (centres undefined): the survival was 39% (active). For the molecule `CCOC(=O)c1ccc(NC2=CC(c3ccc(F)cc3)N(c3ccc(C(=O)OCC)cc3)C2=O)cc1` (centres undefined), the survival was 66% (inactive). Next, `COc1ccc(-c2nc(CS(=O)(=O)CC(=O)NCc3ccccc3Br)c(C)o2)cc1`: 41% (active).

Consider `CCC(=O)N1c2ccccc2C(C)(c2ccccc2)CC1(C)C` (centres undefined), for which the survival was -8% (active). `Cc1ccc(Cl)cc1N1CCN(C(=O)c2ccc3c(c2)N(Cc2ccccc2)CCS3)CC1`: the survival is 74% (inactive). With `CCOC(=O)C1CCN(C(=O)Cn2c(=O)oc3cc(S(=O)(=O)N4CCC(C)CC4)ccc32)CC1`, the survival was 133% (inactive). Turning to `CCc1cccc(C)c1NC(=O)CCCn1nc(C)c2sc3ccccc3c2c1=O`, the survival was 86% (inactive).

Consider `COc1ccc(-c2cc(C(F)(F)F)n3nc(C(=O)Nc4cccc(Cl)c4C)cc3n2)cc1`, for which the survival is 70% (inactive).

For `COCCCn1c(SCC(=O)Nc2ccccc2OC)nc2c(sc3ccccc32)c1=O`, the survival is 77% (inactive). Turning to `Cc1cc(C)n(-c2nnc(Nc3ccc(C(C)C)cc3)c3ccccc23)n1`, the survival was 80% (inactive). For `Brc1cccc(Nc2nc3nonc3nc2NCc2ccco2)c1`, the survival is 6% (active).

With `O=C(CN1CCCN(Cc2cccc(F)c2)S1(=O)=O)Nc1ccc2c(c1)OCCO2`, the survival was 80% (inactive). In the case of `O=C(Cn1cc(SCc2ccccc2F)c2ccccc21)N1CCCCC1`, the survival was 82% (inactive).

For the molecule `Cn1ncc(C(=O)N2CCN(c3ccccc3F)CC2)c1C1CCN(C(=O)OC(C)(C)C)CC1`, the survival was 71% (inactive). Turning to `CCCCn1c(CNC(=O)C23CC4CC(CC(C4)C2)C3)nnc1SCC(=O)Nc1ccc(F)cc1`, the survival was 54% (active). With `COc1ccccc1CCNC(=O)C(C)Sc1nc(-c2ccccc2)cc(C(F)(F)F)n1` (centres undefined) the figure was 65% (inactive). With `O=C(c1ccco1)c1cn(CCOc2ccc(Cl)cc2)c2ccccc12` the figure was 78% (inactive). As to `COc1ccc(NC(=O)c2cc(-c3ccc(F)cc3)no2)cc1OC`, the survival is 71% (inactive).

In the case of `CCOC(=O)c1cccc2c1N[C@@H](c1ccc(F)cc1)[C@H]1CC=C[C@@H]21`, the survival was 4% (active). Take `CCOC(=O)Cn1c(=O)n(C2CCCCC2)c2nc(-c3ccc(C(C)C)cc3)nc(C(N)=O)c21`: the survival was 61% (inactive). Take `COc1cc(NS(=O)(=O)c2ccc(-c3cc(C)no3)cc2)cc(OC)c1`: the survival was 99% (inactive). For the molecule `COc1ccccc1Cn1c(CNS(=O)(=O)c2ccc(CC(C)C)cc2)nc2cccnc21`, the survival is 95% (inactive). Regarding `CCS(=O)(=O)c1ncc(Cl)c(C(=O)Nc2c(C(=O)c3ccc(C)cc3)oc3ccccc23)n1`, the survival is 50% (active). With `O=C(CCS(=O)(=O)c1ccc(Br)s1)Nc1cc(C(F)(F)F)cc(C(F)(F)F)c1` the figure was 42% (active). Consider `O=C(NC1CCCCC1)c1ccc(Cn2c(SCc3ccccc3)nc3cccnc32)cc1`, for which the survival is 83% (inactive).

For `CCOc1ccccc1NC(=O)c1nc(S(=O)(=O)Cc2cccc(C)c2)ncc1Cl`, the survival is 66% (inactive).

Take `CC(C)c1ccc(C2c3c(-c4ccccc4O)n[nH]c3C(=O)N2CCc2ccccc2)cc1` (centres undefined): the survival was 50% (inactive). Consider `CC(=O)c1ccc(Nc2nc3ccccc3nc2-n2nc(C)cc2C)cc1`, for which the survival is 44% (active). Turning to `O=C(c1cc2nc(-c3ccccc3)cc(C(F)(F)F)n2n1)N1CCCC1`, the survival is 78% (inactive).

For `CCCc1ncc(C(O)c2ccccc2OC)n1C` (centres undefined), the survival is 85% (inactive). For the molecule `Cc1nc2sccn2c(=O)c1S(=O)(=O)Nc1cc(Cl)ccc1O`, the survival was 51% (inactive). For the molecule `Cc1cc(F)ccc1S(=O)(=O)Nc1ccc(O)c(Sc2ncn[nH]2)c1`, the survival is 111% (inactive).

Take `COc1ccccc1-c1nnc(SCCOc2ccccc2C)o1`: the survival is 73% (inactive). Turning to `COC(=O)c1cc(S(=O)(=O)N2CCN(c3ccc(OC)cc3)CC2)c[nH]1`, the survival was 73% (inactive). As to `CCCOc1ccc(C(=O)Nc2cccc(NC(=O)c3cccc(Cl)c3)c2)cc1`, the survival was 70% (inactive).

On to `Cc1cccc(Cn2cc(S(=O)(=O)c3ccccc3)c(=O)c3cc(F)c(N4CCOCC4)cc32)c1`, for which the survival is 72% (inactive).

For the molecule `COc1ccc(NC(=O)[C@@H](c2ccccc2)N2Cc3ccccc3C2=O)cc1OC`, the survival was 62% (inactive).
